Bioassay records deposited in PubChem BioAssay by National Center for Advancing Translational Sciences (NCATS).
hERG WT inh: KCNH2 (human, wildtype) channel inhibition. Q12809. U2OS, BacMam KCNH2, thallium flux FluxOr; stronger effect = lower value. activity change, % at 1.84 µM. 340,000 tested, 0.37% active;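 active means maximum activity change below -70%; inconclusive means maximum activity change between -70% and -50%; inactive means maximum activity change above -50%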; further: on the % scale 0 is the no-effect control and ±100 the full control effect
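U2OS cells transduced with wild-type KCNH2 virus are loaded with FluxOr dye for 45 min, and thallium flux is measured in kinetic reads before and after stimulation buffer. Rate constants are normalized to DMSO controls.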
Mm-Cpn inhibitor: M. maripaludis TRiC chaperonin inhibition; purified Mm-Cpn ATPase, ADP Transcreener TR-FRET; Potency, µM (titrated, usually from 76.9 µM), for the others: at the top dose activity, negative = inhibition, most hits filed as inhibitors; 330,000 tested, 0.031% active; AID 504842; further: potency means the concentration at half of the fitted maximal effect; on the % scale 0 is the no-effect control and ±100 the full control effect; nearly all actives have a fitted effect of over 80% in size
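Inhibition of chaperonin ATP hydrolysis is measured as reduced ADP production, detected by competitive TR-FRET in which signal falls with ADP. Final enzyme 25 nM and ATP 10 uM, reacted 30 min at 37°C.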
ASM inhibitor: inhibitors of human secretory acid sphingomyelinase | placental ASM, HMU-PC fluorogenic substrate, 60 min | 340,000 tested, 0.006% active | P17405 | Potency, µM (series often up to 57.5 µM), for the others: at the highest dose activity change, negative = inhibition, usual class: inhibitors | AID 504937; further: potency means the concentration at half of the fitted maximal effect
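HMU-PC0 cleavage (9 uM final) by human placental ASM, 60 min at 37 °C following 10 min compound exposure at RT; stopped at pH 10, fluorescence Ex 386/Em 447 nm.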
KCNH2 3.1 inh: blocks the human KCNH2 3.1 channel isoform; U2OS KCNH2 3.1, thallium flux FluxOr; stronger effect = lower value; activity change, % (tested at about 1.8 µM); 340,000 tested, 0.95% active;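 active means maximum activity change below -70%; inconclusive means maximum activity change from -70% to -50%; inactive means maximum activity change above -50%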;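 further: thallium influx rate constant from kinetic fluorescence after stimulation buffer; on the % scale 0 is the no-effect control and ±100 the full control effect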
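Thallium flux read-out: FluxOr dye with Red40 quencher in HBSS/HEPES, 45 min at RT. Rate constants from kinetic reads were normalized to positive and negative DMSO controls. Cells: U2OS virally expressing the 3.1 isoform.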
p53 reactivation: re-activators of mutant p53; H1299 p53-A138V BP100-luciferase reporter, luminescence, 24 h; Potency, µM (series often up to 92.2 µM), for the others: at the top dose activity change, positive = activation, hits mostly activators; 320,000 tested, 0.063% active; AID 504706; further: potency means the concentration at half of the fitted maximal effect; % of control where 0% means no effect; nearly all actives have a fitted effect of over 45% in size
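H1299 (p53-null), stable ts p53-A138V + BP100-Luc; 1000 cells/well, Opti-MEM/10% FBS; cpd 4 pt, 1:5; 24 h, 37 deg C, 5% CO2; detection reagent 10 min RT; luminescence.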
uPA generation: inhibitors of cell surface uPA generation. cell surface uPA generation assay, qHTS. Potency, µM (doses to about 38.3 µM), without a hit: at the highest dose activity change, negative = inhibition, hits mostly inhibitors. 330,000 tested, 0.31% active; active means well fitted inhibition curve with a large enough effect; inconclusive means small, poorly fitted or top-dose-only effect; inactive means no such curve, though single readings can be large or run the other way; tested in mouse RAW 264.7 cells; further: potency means the concentration at half of the fitted maximal effect; on the % scale 0 is the no-effect control and ±100 the full control effect; nearly all actives have a fitted effect of over 55% in size
Numbers without * were called inactive; i = inactive; ? = inconclusive; . = no result given; + = active, no number. Only some compounds are listed: those with a hit (about 1.4% of all), similar ones and a draw of the others. Unless noted, the call rests on the fitted dose curve; in most records, active means well fitted curve in the direction sought with a large enough effect; inconclusive means small, poorly fitted or top-dose-only effect, or another doubt; inactive means no such curve, though single readings can be large; an effect the other way counts as inactive or inconclusive.

SMILES	hERG WT inh	Mm-Cpn inhibitor	ASM inhibitor	KCNH2 3.1 inh	p53 reactivation	uPA generation
CC1(C)Cc2c(C#N)c(SCCOc3ccccc3)nc(N3CCOCC3)c2CO1	-2.5	-2.0%	-9.9%	-85.4*	10.2%	6.9%
Cn1nnnc1Sc1ncnc2scc(-c3ccc(C(F)(F)F)cc3)c12	.	-21.2%	-0.6%	.	-32.8%	?
COC(=O)c1ccc2c(=O)n(Cc3ccco3)c(SCC(=O)Nc3ccc(C)c(Cl)c3)nc2c1	-18.3	0.9%	9.1%	-75.1*	4.5%	-2.2%
CC1C(c2ccccc2)OCCN1C(=S)NC(=O)c1ccccc1 (stereo not given)	-1.5	.	.	-3.2	.	.
C=CCn1c2ccccc2c(=O)c2cc(C#CC[C@@H](C)O)ccc21	16.7	?	i	-1.9	?	3.98µM*
COc1ccc(CNC(=S)N/N=C(/C)c2ccccc2)cc1	-7.1	-20.6%	-14.5%	0.0	28.2µM*	-4.5%
CCOc1ccc(C(=O)N2CCC3(CC2)NCCc2[nH]cnc23)cc1	-13.7	-0.4%	5.8%	-89.4*	2.3%	-3.8%
COc1cc(OC)cc(C(=O)Nc2ccc(Nc3ccccc3)cc2)c1	0.0	-1.0%	-16.1%	-85.5*	.	-12.8%
COc1ccc(OC)c(CN2CCC(CO)(CCOc3ccccc3)CC2)c1	69.3	-3.4%	2.6%	-75.3*	-3.6%	0.4%
O=C(N/N=C/c1cc(Cl)cc([N+](=O)[O-])c1O)c1cccc(S(=O)(=O)N2CCOCC2)c1	1.7	0.1%	-28.3%	-2.8	-3.1%	-0.2%
O=C(Nc1ccc2c(c1)nc1n2CCN(Cc2ccccc2)C1)NC1CCCCC1	-15.2	-7.4%	76.3%	-84.9*	0.0%	-5.9%
COc1cccc(N(CC(=O)NCCSc2ccccn2)S(=O)(=O)c2ccccc2)c1	5.9	-2.4%	-4.0%	4.3	0.3%	-1.8%
O=C(N/N=C/c1cc(Cl)cc(Cl)c1O)c1ccncc1	-3.5	0.7%	-1.8%	1.7	?	3.16µM*
Cc1ccc(N=Cc2cc(Cc3ccccc3Cl)cc([N+](=O)[O-])c2O)c(O)c1	-3.6	-0.7%	-21.3%	19.4	?	8.91µM*
COc1cc(C(=O)c2ccccc2C(=O)O)c(OC)c2c1CCCC2	0.6	.	3.7%	5.9	.	4.1%
CN1CCN(c2ccc(NC(=O)c3ccccc3Br)cc2)CC1	-6.6	-0.4%	3.0%	0.2	?	-6.0%
Cc1ccc(-c2csc(N3CCC[C@@H]3C(=O)NCCn3c(-c4ccncc4)nc4ccccc43)n2)cc1	5.5	0.7%	-5.9%	-105.4*	4.7%	-14.8%
CCCn1c(N)c(N(CCOC)C(=O)CSc2cc(C)c3ccccc3n2)c(=O)[nH]c1=O	-4.2	.	3.4%	-5.5	.	-1.6%
O=CC1=C(c2ccccc2)Oc2ccccc2O1	5.8	-3.3%	4.5%	-6.1	-9.4%	-2.6%
N=c1n(CCN2CCOCC2)c2ccccc2n1CC(=O)c1ccc(Cl)c(Cl)c1	2.0	?	-22.9%	-20.9	-22.6%	-0.5%
c1ccc(CNc2nc3ccccc3[nH]2)cc1	-8.8	-0.9%	1.0%	1.4	14.2%	?
CC1CCC(n2c(=S)[nH]c3ccccc3c2=O)CC1 (stereo not given)	-24.5	2.1%	-1.1%	6.1	9.1%	2.9%
O=C(NNC(=O)C1[C@H]2CCCC[C@@H]12)NC1CCCCC1 (stereo not given in full)	.	1.1%	0.7%	-75.7*	-9.4%	20.0%
CCOC(=O)N1CCN(c2c(NCc3ccc(F)cc3)c(=O)c2=O)CC1	-12.8	0.6%	1.3%	-4.4	10.9%	-13.0%
Cc1oc(-c2ccc(Cl)cc2)nc1CN1CCC(C(=O)NCCCN2CCOCC2)CC1	6.4	0.5%	2.5%	-16.8	-36.2%	.
SMILES	hERG WT inh	Mm-Cpn inhibitor	ASM inhibitor	KCNH2 3.1 inh	p53 reactivation	uPA generation
Nc1nc(OCc2ccccc2)c2[nH]cnc2n1	3.9	.	0.7%	-0.7	.	-29.1%
COc1cccc(C2CC(=O)Nc3cc(OC)c(OC)cc32)c1 (stereo not given)	2.6	-1.2%	-0.3%	8.6	-12.7%	0.5%
CCOC(=O)c1ccc(NC(=O)CSc2nnc(-c3cccs3)n2C)cc1	4.5	0.6%	0.7%	6.5	6.7%	-0.5%
O=C(Nc1ccc(F)cc1)Nc1ccc(N2CCCC2)c(S(=O)(=O)Nc2ccccc2Cl)c1	-8.3	-0.5%	-7.6%	-114.5*	21.8%	-9.7%
COc1ccc(C2(SCC(N)C(=O)O)c3ccccc3-c3ccccc32)cc1 (stereo not given)	0.9	.	-0.3%	9.3	.	4.2%
CCOc1ccc(N(CC(=O)Nc2ccccc2OCC)S(=O)(=O)c2c(C)noc2C)cc1	-16.6	-1.3%	-3.2%	-16.0	10.4%	1.26µM*
C=CCN1C(=O)c2ccc(C(=O)N3CCN(S(=O)(=O)c4cccc([N+](=O)[O-])c4)CC3)cc2C1=O	1.6	0.9%	-1.6%	-0.5	-1.0%	10.5%
O=C(Cc1ccc(Cl)cc1)Nc1ccc(CN2CCCCC2)cc1	21.1	-1.2%	-0.8%	-70.1*	-6.3%	-0.6%
Cc1ccc(S(=O)(=O)N2CCN(C(=O)COC(=O)c3ccc(Cl)nc3)CC2)c(C)c1	-162.2*	3.4%	1.4%	-17.5	-2.2%	2.6%
O=C(Cc1ccccc1)NNC(=S)Nc1ccccc1	10.3	0.2%	3.8%	12.5	-1.6%	4.6%
C#CCOCCOCCOCCNc1nc(N2CCN(C(=O)CCCCCCCCCCNC(=O)[C@@H](CCC(=O)O)n3cc(CCCCCN)nn3)CC2)nc(N2CCN(C(=O)CCCCCCCCCCNC(=O)[C@H]([C@@H](C)CC)n3cc(CCCCCN)nn3)CC2)n1	24.7	44.7µM*	-7.5%	3.5	14.1%	-18.5%
COc1cc(N)c(Cl)cc1C(=O)N[C@H]1CCN(CCCOc2ccc(F)cc2)C[C@H]1OC	-70.1*	2.0%	-2.6%	-84.2*	-3.1%	?
COc1ccccc1N1CCN(C(=O)c2cccc(S(=O)(=O)N3CCCCCC3)c2)CC1	1.6	-4.0%	-1.9%	-14.2	-5.6%	13.4%
COc1cccc(C2CC(=O)Nc3cc4c(cc32)CCC4)c1 (stereo not given)	-1.3	0.1%	-3.3%	-4.9	-10.9%	11.2µM*
OCC1(CCc2ccccc2)CCCN(CCCc2ccccc2)C1 (stereo not given)	?	0.2%	-1.3%	-96.3*	.	0.2%
COc1cccc(C2=CC(=O)C[C@H](c3ccc(Cl)cc3)C2)c1OC	0.7	-5.0%	34.5%	-129.0*	-14.3%	9.7%
O=C(NCCCN1CCN(CCCNC(=O)c2cccc([N+](=O)[O-])c2)CC1)c1cccc([N+](=O)[O-])c1	-41.4	-1.3%	-0.4%	-81.3*	3.5%	-4.8%
C=CCN=c1scc(-c2ccc(F)cc2)n1/N=C/c1ccccn1	i	-2.5%	-3.8%	0.9	?	-14.0%
Cc1ccccc1C(=O)NNC(=O)C1CC(=O)N(Cc2ccccc2)C1 (stereo not given)	-13.0	-27.0%	1.2%	-5.8	5.1%	12.5%
